The campaign covered roughly 5,500 compounds. About 2,000 (36%) were called active. Not shown: some 18% with an inconclusive outcome. Cut-off read from the data, not from the text of the source: active = normalized growth mostly below about 0.91 (no sharp cut-off); inconclusive = no clear call, values can overlap the other calls; inactive = mostly above about 0.92. Some of the results follow.
Experiment: chemical genetic growth profiling, strain panel (AID 1159580);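 note: tested at 20 µM; growth read once vehicle control cultures reached saturation at 30 °C; 1 = growth at the plate median or of vehicle wells; lower values mean less growth of the strain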
Details: S. cerevisiae deletion strains, growth OD
[1] = locus YDL101C, strain DUN1, stronger effect = lower value
[2] = locus YHR030C, strain SLT2, stronger effect = lower value
[3] = locus YAR019C, strain CDC15, stronger effect = lower value
[4] = locus YBL105C, strain PKC1, stronger effect = lower value
[5] = locus YBR135W, strain CKS1, stronger effect = lower value
[6] = locus YBR136W, strain MEC1, stronger effect = lower value
[7] = locus YBR160W, strain CDC28, stronger effect = lower value
[8] = locus YDL017W, strain CDC7, stronger effect = lower value
[9] = locus YDL028C, strain MPS1, stronger effect = lower value
[10] = locus YDL108W, strain KIN28, stronger effect = lower value
[11] = locus YDL132W, strain cdc53, stronger effect = lower value
[12] = locus YDL214C, strain PRR2, stronger effect = lower value
[13] = locus YDR052C, strain DBF4, stronger effect = lower value
[14] = locus YDR054C, strain cdc34, stronger effect = lower value
[15] = locus YDR226W, strain ADK1, stronger effect = lower value
[16] = locus YDR477W, strain SNF1, stronger effect = lower value
[17] = locus YER123W, strain YCK3, stronger effect = lower value
[18] = locus YER133W, strain GLC7, stronger effect = lower value
[19] = locus YFL009W, strain cdc4, stronger effect = lower value
[20] = locus YFL029C, strain CAK1, stronger effect = lower value
[21] = locus YFR003C, strain YPI1, stronger effect = lower value
[22] = locus YFR019W, strain FAB1, stronger effect = lower value
[23] = locus YFR028C, strain CDC14, stronger effect = lower value
[24] = locus YGR040W, strain KSS1, stronger effect = lower value
[25] = locus YGR052W, strain FMP48, stronger effect = lower value
[26] = locus YGR092W, strain DBF2, stronger effect = lower value
[27] = locus YHR079C, strain IRE1, stronger effect = lower value
[28] = locus YHR082C, strain KSP1, stronger effect = lower value
[29] = locus YHR205W, strain SCH9, stronger effect = lower value
[30] = locus YIL147C, strain SLN1, stronger effect = lower value
[31] = locus YJL095W, strain BCK1, stronger effect = lower value
[32] = locus YJL128C, strain PBS2, stronger effect = lower value
[33] = locus YJL157C, strain FAR1, stronger effect = lower value
[34] = locus YJR016C, strain ILV3, stronger effect = lower value
[35] = locus YJR066W, strain TOR1 (second series), stronger effect = lower value
[36] = locus YJR066W, strain TOR1, stronger effect = lower value
[37] = locus YKL048C, strain ELM1, stronger effect = lower value
[38] = locus YKL067W, strain YNK1, stronger effect = lower value
[39] = locus YKL101W, strain HSL1, stronger effect = lower value
[40] = locus YKL193C, strain SDS22, stronger effect = lower value
[41] = locus YKL203C, strain TOR2, stronger effect = lower value
[42] = locus YLR113W, strain HOG1, stronger effect = lower value
[43] = locus YLR133W, strain CKI1, stronger effect = lower value
[44] = locus YLR403W, strain SFP1, stronger effect = lower value
[45] = locus YML070W, strain DAK1, stronger effect = lower value
[46] = locus YMR001C, strain CDC5, stronger effect = lower value
[47] = locus YMR205C, strain PFK2 (second series), stronger effect = lower value
[48] = locus YMR277W, strain FCP1, stronger effect = lower value
[49] = locus YNL006W, strain LST8, stronger effect = lower value
[50] = locus YNL020C, strain ARK1, stronger effect = lower value
[51] = locus YNL161W, strain CBK1, stronger effect = lower value
[52] = locus YNL183C, strain NPR1, stronger effect = lower value
[53] = locus YNL207W, strain RIO2, stronger effect = lower value
[54] = locus YNL222W, strain SSU72, stronger effect = lower value
[55] = locus YNL307C, strain MCK1 (second series), stronger effect = lower value
[56] = locus YOL078W, strain AVO1, stronger effect = lower value
[57] = locus YOL136C, strain PFK27, stronger effect = lower value
[58] = locus YOR061W, strain CKA2, stronger effect = lower value
[59] = locus YOR119C, strain RIO1, stronger effect = lower value
[60] = locus YOR231W, strain MKK1, stronger effect = lower value
[61] = locus YOR329C, strain SCD5, stronger effect = lower value
[62] = locus YPL031C, strain PHO85, stronger effect = lower value
[63] = locus YPL153C, strain RAD53, stronger effect = lower value
[64] = locus YPL204W, strain HRR25, stronger effect = lower value
[65] = locus YPL209C, strain IPL1, stronger effect = lower value
[66] = locus YPL256C, strain CLN2, stronger effect = lower value
[67] = locus YPR025C, strain CCL1, stronger effect = lower value
[68] = locus YPR106W, strain ISR1, stronger effect = lower value
[69] = locus YPR111W, strain DBF20, stronger effect = lower value
[70] = strain NNK1, stronger effect = lower value
[71] = strain TSCII, stronger effect = lower value

Measured: normalized growth

N/C(=N\OC(=O)c1ccno1)c1ccc(C(F)(F)F)cc1
inactive: locus YAL013W, strain DEP1, stronger effect = lower value 0.951 | locus YBR229C, strain ROT2, stronger effect = lower value 0.992 | locus YCL061C, strain MRC1, stronger effect = lower value 0.974 | [1] 1.02 | locus YDR150W, strain NUM1, stronger effect = lower value 0.978 | locus YEL061C, strain CIN8, stronger effect = lower value 1 | locus YGR078C, strain PAC10, stronger effect = lower value 0.971 | locus YGR229C, strain SMI1, stronger effect = lower value 1.02 | [2] 0.888 | locus YHR087W, strain rtc3, stronger effect = lower value 0.966 | locus YJL187C, strain SWE1, stronger effect = lower value 0.993 | locus YJR043C, strain POL32, stronger effect = lower value 0.988 | locus YJR075W, strain HOC1, stronger effect = lower value 1.01 | locus YKL190W, strain CNB1, stronger effect = lower value 1.01 | locus YLR039C, strain RIC1, stronger effect = lower value 0.91 | locus YLR058C, strain SHM2 (second series), stronger effect = lower value 0.988 | locus YLR085C, strain ARP6, stronger effect = lower value 1.06 | locus YLR262C, strain YPT6, stronger effect = lower value 0.944 | locus YML094W, strain GIM5, stronger effect = lower value 0.95 | locus YMR219W, strain ESC1, stronger effect = lower value 0.996 | locus YMR263W, strain SAP30, stronger effect = lower value 0.98 | locus YMR307W, strain GAS1, stronger effect = lower value 1.17 | locus YNL153C, strain GIM3, stronger effect = lower value 0.973 | locus YNL298W, strain CLA4 (second series), stronger effect = lower value 0.949 | locus YNL322C, strain KRE1, stronger effect = lower value 0.987 | locus YNR030W, strain Alg12, stronger effect = lower value 0.939 | locus YOL006C, strain TOP1, stronger effect = lower value 0.939 | locus YPL055C, strain LGE1, stronger effect = lower value 0.839 | locus YPL241C, strain CIN2, stronger effect = lower value 1.03 | locus YPR135W, strain CTF4, stronger effect = lower value 0.82

Cc1cc(C(=O)O/N=C(/N)c2ccc([N+](=O)[O-])o2)no1
inactive: [3] 0.961 | [4] 0.968 | [5] 0.963 | [6] 0.962 | [7] 0.951 | [8] 0.963 | [9] 0.931 | [1] 0.964 | [10] 0.949 | [11] 0.968 | [12] 0.887 | [13] 0.919 | [14] 0.991 | [15] 0.927 | [16] 0.918 | [17] 0.87 | [18] 0.963 | [19] 0.97 | [20] 0.965 | [21] 0.955 | [22] 0.877 | [23] 0.938 | [24] 0.848 | [25] 0.869 | [27] 0.832 | [28] 0.892 | [29] 0.745 | [30] 0.946 | [31] 0.796 | [32] 0.895 | [33] 0.914 | [34] 0.953 | [35] 0.822 | [36] 0.809 | [37] 0.831 | [38] 0.868 | [39] 0.83 | [40] 0.962 | [41] 0.99 | [43] 0.894 | [44] 0.927 | [45] 0.846 | [46] 0.963 | [47] 0.938 | [48] 0.941 | [49] 0.979 | [50] 0.885 | [51] 0.967 | [52] 0.898 | [53] 0.948 | [54] 0.957 | [55] 0.825 | [56] 0.952 | [57] 0.873 | [58] 0.866 | [59] 0.888 | [61] 0.965 | [62] 0.92 | [63] 0.949 | [64] 0.946 | [65] 0.964 | [67] 0.97 | [68] 0.936 | [69] 0.896 | [70] 0.94 | [71] 0.965
active: [26] 0.178 | [2] 0.218 | [42] 0.757 | [60] 0.567 | [66] 0.741

Cc1cc(C(=O)O/N=C(/N)c2ccc(C(C)(C)C)cc2)no1
inactive: [3] 0.972 | [4] 0.979 | [5] 0.975 | [6] 0.985 | [7] 0.979 | [8] 0.993 | [9] 0.971 | [1] 0.993 | [10] 0.976 | [11] 0.975 | [12] 0.909 | [13] 0.986 | [14] 0.963 | [15] 0.983 | [16] 0.911 | [17] 0.901 | [18] 0.882 | [19] 0.952 | [20] 0.969 | [21] 0.986 | [22] 0.922 | [23] 0.98 | [24] 0.956 | [25] 0.958 | [26] 0.906 | [27] 0.789 | [28] 0.939 | [29] 0.822 | [30] 0.982 | [31] 0.772 | [32] 0.938 | [33] 0.923 | [34] 0.98 | [35] 0.738 | [36] 0.722 | [37] 1.05 | [38] 0.921 | [39] 1.01 | [40] 0.978 | [41] 0.88 | [43] 0.943 | [44] 0.852 | [45] 0.915 | [46] 0.974 | [47] 0.916 | [48] 0.961 | [49] 0.972 | [50] 0.942 | [51] 0.983 | [52] 0.782 | [53] 0.979 | [54] 0.969 | [55] 0.939 | [56] 0.979 | [57] 0.959 | [58] 0.93 | [59] 0.911 | [60] 0.803 | [61] 0.987 | [62] 0.901 | [63] 0.893 | [64] 0.914 | [65] 0.974 | [66] 0.884 | [67] 0.973 | [68] 0.98 | [69] 0.964 | [70] 0.999 | [71] 0.966
active: [2] 0.77 | [42] 0.789
